According to PubChem BioAssay AID624300 (Southern Research Specialized Biocontainment Screening …, 2012):
The whole screen tested about 2,400 compounds, of which about 360 (15%) were called active. These entries were drawn from the full list. Potency and affinity values are given separately. A number with no mark means an inactive call.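 Rule for the calls: active = viability falls under 70% at one or more tested concentrations, taken as toxicity; inactive = viability stays over 70% at every dose.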

Test: HeLa cell cytotoxicity, dose response, cytotoxicity control for MgcRacGAP inhibitor project (AID 624300);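 note: 100% = median of untreated control wells on the same plate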
Conditions: CellTiter-Glo luminescence, 24 h; series mostly up to 100 µM; viability: at the top concentration

SMILES | viability
CN=c1scc(C)n1/N=C/c1ccc(O)cc1 | 104%
Cc1cc(Br)cc(C=Nc2ccc(N3CCOCC3)cc2)c1O | 108%
O=C(c1cccc(Cl)c1)N1CCN(C2CCCCC2)CC1 | 98.8%
Cc1c(Cl)cccc1NC(=S)Nc1ccc2[nH]c(=O)[nH]c2c1 | 103%
Cc1ccc(OCCN2CCN(C)CC2)c([N+](=O)[O-])c1 | 93.3%
O=C(CSc1nnnn1C1CC1)N1CCN(c2ccc(O)cc2)CC1 | 104%
CCC(C)N1CCN(C(=O)c2cccs2)CC1 (stereo not given) | 103%
Oc1ccc(Nc2ncnc3c2oc2ccccc23)cc1 | 93.6%
O=c1oc2ccccc2cc1-c1csc(Nc2ccc(O)cc2)n1 | 100%
OC1CNc2c(ccc3ccccc23)C1 (stereo not given) | 99.1%
O=[N+]([O-])c1ccc(N2CCN(CCOCCO)CC2)c([N+](=O)[O-])c1 | 92.2%
COc1ccc(OCCOCCN2CCN(C)CC2)cc1 | 109%
CC(CCN1CCN(CCO)CC1)c1ccccc1 (stereo not given) | 100%
OCCN1CCN(Cc2ccc3ccccc3c2)CC1 | 99.5%
COc1ccc(O)c(/C=N/NC(=O)c2c(C)nnn2-c2nonc2N)c1 | 91%
c1ccc(CC2CCN(Cc3ccccn3)CC2)cc1 | 95.7%
CCC1(c2ccccc2)NC(=O)N(CC(=O)Nc2ccc(N3CCCC3)cc2C)C1=O (stereo not given) | 91.3%
CCOC(=O)c1c(C)[nH]c(C(=O)CN2CCN(CC)CC2)c1C | 99.3%
CCOC(=O)C1=C(C)Nc2ccc(C)cc2S1 | 94.1%
COC(=O)c1cc(NCc2cccs2)ccc1N1CCOCC1 | 96%
COc1cc(CNc2ccc(N3CCN(C(C)=O)CC3)cc2)ccc1OCc1ccccc1 | 89%
COc1cc(CNc2ccc3[nH]c(=O)[nH]c3c2)ccc1OCc1ccccc1 | 108%
O=C(N/N=C/c1ccc(O)c2ccccc12)c1cccnc1 | 96.2%
Cc1nc(N)sc1-c1ccccc1 | 94.9%

SMILES | viability
COc1cc(Br)c(CNc2cc(C)ccc2C)cc1OC | 87.7%
COc1ccccc1/C=C1/C(=O)N(c2ccccc2)N=C1C | 103%
Cc1c(N2C(=O)/C(=C\c3ccc(N(C)C)cc3)N(C)C2=S)c(=O)n(-c2ccccc2)n1C | 83.4%
CC1=NN(c2cccc(C(=O)O)c2)C(=O)/C1=C\C=C\c1ccco1 | 94.4%
CC1=NN(c2ccc(C(=O)O)cc2)C(=O)/C1=C\c1ccc(OC(=O)c2cccs2)cc1 | 94.7%
Cc1ccc(N2C(S)=C(C#N)C(=O)NC2c2ccco2)cc1 (stereo not given) | 98.9%
CCOc1cc(/C=N/NC(=O)C(=O)N2CCCC2)ccc1O | 104%
Oc1ccc2ccccc2c1Br | 94.4%
CC[n+]1c(/C=C/N(C)c2ccccc2)oc2ccc(Cl)cc21 | 95.9%
CC(=O)N1CCN(c2ccc(NCc3ccco3)cc2)CC1 | 106%
O=C(O)c1ccc(COc2ccccc2C=C2C(=O)c3ccccc3C2=O)cc1 | 98.2%
CCN(CC)c1ccc(/C=C2\C(=O)c3ccc(C(=O)O)cc3C2=O)cc1 | 101%
Cc1cc(-c2n[nH]c(=S)n2/N=C/c2ccccc2[N+](=O)[O-])n[nH]1 | 106%
Cc1cccn2c(=S)[nH]nc12 | 93.5%
OCC1CCCN(C(=S)Nc2ccc(Nc3ccccc3)cc2)C1 (stereo not given) | 95.6%
Nc1ccc(Nc2ccncc2)cc1 | 99.7%
Cc1ccc(/C=C/C(=O)Nc2ccc([N+](=O)[O-])c(NC(=O)/C=C/c3ccc(C)o3)c2)o1 | 102%
Cc1c(O)ccc(NC(=O)/C=C/c2ccccc2)c1C | 97.4%
C/C(=N/NC(=O)CSc1nc2ccccc2n1C)c1ccc(O)cc1 | 100%
CCOC(=O)C(Cc1ccccc1)C(=O)Nc1ccc(N(CC)CC)cc1 (stereo not given) | 98.7%
CCOC(=O)/C(C#N)=C\c1ccc(O)c(OC)c1 | 87.2%
CCOc1c(C=C(C#N)C#N)c2ccccc2n1CC | 98.9%
COc1ccc(NC2CCCN(C(=O)CCCn3cncn3)C2)cc1OC (stereo not given) | 104%
O=C(CNC(=O)C1COc2ccccc2O1)N/N=C/c1ccc(O)cc1O (stereo not given) | 107%

SMILES | viability
Nc1ccc(Nc2nc(-c3ccncc3)cs2)cc1 | 92.6%
CCCCN(C)CCNC(=O)CSCc1ccc(C)cc1 | 92.8%
O=C(Nc1n[nH]c(=S)s1)c1ccco1 | 102%
CN(Cc1ccccc1)Cc1c(O)ccc2ccccc12 | 97.2%
COc1ccc(CN2CCC(C(N)=O)CC2)cc1OCc1ccccc1 | 98%
COC(=O)c1cc(NCc2ccccc2F)ccc1N1CCOCC1 | 105%
COc1cc2cc(NC(C)=O)cc(NCc3ccccc3)c2cc1OC | 104%
COc1ccc(CN2CCN(Cc3ccc4ccccc4c3)CC2)cc1OC | 85.3%
Cc1nc2ccc(-c3nc4ccc(N)cc4[nH]3)cc2[nH]1 | 86.7%
Cc1nc(Cc2nnc(SCC(=O)N3CCN(c4ccc(O)cc4)CC3)o2)cs1 | 100%
Nc1nc(=S)ss1 | 97.5%
COc1cc(/C=N/n2c(C)nc3ccccc3c2=O)ccc1O | 102%
C=CCn1c(N/N=C/c2ccc(O)cc2)nc2ccccc2c1=O | 93.4%
CCCc1nc2ccccc2c(=O)n1/N=C/c1ccc(O)c(O)c1 | 80.7%
COc1cc(/C=C/c2ccc3cccc(O)c3n2)ccc1O | 100% [at 25 µM]
COc1cc(/C=C/C(C)=NNc2ccccc2)ccc1O | 98.3%
COc1cc(/C=N/NC(=O)c2cc(-c3ccccc3OC(C)C)nc3ccccc23)ccc1O | 106%
COc1cc(/C=C/c2nc3ccccc3c(=O)[nH]2)ccc1O | 83.4%
O=c1[nH]c2ccccc2nc1/C=C/c1ccc(O)cc1 | 88.1%
O=C(CN1CCN(c2ccc(O)cc2)CC1)NCC(=O)Nc1ccc(F)c(F)c1F | 112%
Cc1cccc(Nc2n[nH]c(=S)s2)c1C | 95.3%
CN1CCN(CCCNCc2cn(CCC#N)c3ccccc23)CC1 | 95.5%
COc1ccc(NC2CCCN(C(=O)CCc3cccc(F)c3)C2)cc1 (stereo not given) | 101%
COc1cc(C)c(N)cc1C(C)C | 105%

SMILES | viability
CCOC(=O)c1[nH]c2cc(OC)c(OC)cc2c1N | 106%
COc1ccc(N2CCN(C(C)C(=O)N3CCCC3)CC2)cc1 (stereo not given) | 97%
CC(=O)N1CCN(CC(O)COc2ccc(Br)cc2)CC1 (stereo not given) | 104%
O=C1C2C3C=CC(CC3)C2C(=O)N1/N=C/c1ccc(O)c(O)c1 (stereo not given) | 98.9%
CCOC(=O)c1[nH]c2ccccc2c1NC(=S)Nc1cccc(C)c1 | 103%
COc1ccc(NCc2cc3cc(OC)ccc3[nH]c2=O)cc1 | 83.8%
COc1ccc(OC(=O)COc2ccc(C)cc2)cc1 | 99.3%
COc1ccc(OC(=O)COc2cc(C)ccc2C)cc1 | 105%
Nc1c(Cl)ncnc1NCCc1ccc(O)cc1 | 92.8%
CCOC(=O)/C(C#N)=C1\C(=O)N(Cc2ccccc2)c2ccccc21 | 95%
COc1ccc(OC)c(CN2CCN(Cc3cccc4ccccc34)CC2)c1 | 87.5%
COc1ccc(CN2CCN(Cc3c[nH]c4ccccc34)CC2)c(OC)c1 | 82.3%
CCOC(=O)N/N=C/c1ccc(N2CCOCC2)s1 | 92.2%
Nc1ccc2nc(N)sc2c1 | 105%
Nc1ccc(-c2nc3ccc(N)cc3o2)cc1 | 91.5%
COc1ccccc1CNC(=O)C[C@@H]1C[C@H]2c3cc(N(C)C)ccc3O[C@H]2[C@H](CO)O1 | 105%
COc1cc(N2C(=O)C=CC2=O)ccc1N1C(=O)C=CC1=O | 106%
COc1ccc(NC2CCCN(C(=O)C3(C)CCCCC3)C2)cc1 (stereo not given) | 100%
COc1cc(CN2CCN(C(=O)c3cccc4ccccc34)CC2)cc(OC)c1OC | 96.3%
O=C(N/C(=C\c1ccc(O)cc1)C(=O)N1CCCCC1)c1ccccc1 | 102%
S=c1[nH]nc(-c2ccncc2)n1/N=C/C=C/c1ccccc1 | 109%
COc1cccc(OC)c1OCCCN1CCOCC1 | 103%
CCOC(=O)c1[nH]c2ccccc2c1NC(=S)Nc1ccccc1 | 103%
CCC(=O)Nc1ccc(Nc2ccccc2)cc1 | 118%

SMILES | viability
COc1cccc2[nH]c(C(=O)NN)c(N)c12 | 90.4%
CC1CN(CCOCCOc2ccccc2-c2ccccc2)CC(C)O1 (stereo not given) | 87.1%
O=C1C(Cl)=C(NC(=O)c2ccccc2)C(=O)C(Cl)=C1NC(=O)c1ccccc1 | 106%
O=C1c2ccccc2NC(c2ccc(O)cc2)N1/N=C/c1ccc(O)cc1 (stereo not given) | 100%
COc1ccc(NC2CCCN(C(=O)c3ccccc3C(F)(F)F)C2)cc1 (stereo not given) | 94.8%
COC(=O)c1cc(NCc2c(F)cccc2Cl)ccc1N1CCOCC1 | 106%
COc1ccc(C=Nc2ccc3[nH]ncc3c2)c(O)c1 | 101%
CCOC(=O)c1[nH]c2ccc(OC)cc2c1NC(=O)c1ccccc1C(=O)O | 83.2%
COc1ccc2[nH]c3c(=O)n(CCCCC(=O)N4CCC(C(N)=O)CC4)c(=S)[nH]c3c2c1 | 109%
COc1ccc2[nH]c3c(=O)n(Cc4ccc(C(=O)N5CCC(C(N)=O)CC5)cc4)c(=S)[nH]c3c2c1 | 80.8%
CCOC(=O)C1CCN(C2=NC(=O)/C(=C/c3ccc(O)cc3)S2)CC1 | 96.4%
c1ccc(-c2ccccc2OCCOCCN2CCOCC2)cc1 | 85.7%
COc1cc(NC(C)CCCNC(C)C)c2ncccc2c1OC (stereo not given) | 93.5%
C=CCc1cc(OC)ccc1OCCN1CC(C)OC(C)C1 (stereo not given) | 95.6%
Cc1cc(O)ccc1NC(=O)c1ccccc1 | 94%
O=C(Cc1coc2cc(O)ccc12)N1CCN(S(=O)(=O)c2ccc(Br)cc2)CC1 | 90.8%
S=C(NCCN1CCOCC1)Nc1ccc(Nc2ccccc2)cc1 | 97.8%
COc1ccc(CN2CCN(Cc3ccccc3F)CC2)c(OC)c1 | 92.1%
CCN(Cc1ccccc1)C1CCN(Cc2ccc(SC)cc2)CC1 | 97.6%
CC1CCCCN1CC(=O)Nc1ccc(N2CCCCCC2)cc1 (stereo not given) | 105%
CC(=O)N1CCN(c2ccc(NCc3cccs3)cc2)CC1 | 104%
Oc1ccc(/C=N/NC(=S)N2CCOCC2)cc1 | 107%
Cc1c(NC(=S)N/N=C/c2ccc(O)cc2)c(=O)n(-c2ccccc2)n1C | 90.6%
COc1cc(CN2CCN(C(=O)CC(C)C)CC2)cc(OC)c1O | 91.8%
